From PubChem BioAssay (NCI)
Where “and” joins values, the source holds several entries; their conditions need not be identical. Equal entries are not always repeated. Compounds without any hit were thinned out: in the full panel of roughly 83,000, 20% have a hit.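 Step 1: grow cells in 96-well plates. Step 2: add test compound at a single concentration. Step 3: incubate 48 h. Step 4: record percent growth.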 Calls of active or inactive are those of the source. The calls were made as follows: active = growth percent below 10; inactive = the rest.

Test system: UACC-62 melanoma
Assay: NCI-60 one-dose screen, 48 h (100 = growth as untreated, 0 = no growth, -100 = all killed)
Details: 10 µM unless noted

SMILES | growth
O=C1/C(=C/c2cn(-c3ccccc3)nc2-c2ccccc2)SC(=S)N1c1ccc(Cl)cc1 | 57.5% (inactive)
CN(C)CCCn1c2c(c3ccc(N4CCNCC4)cc3c1=O)C(=O)c1ccccc1-2 | 51.8% (inactive)
CCOc1ccccc1NC(=O)c1cc2ccccc2cc1O | 21.2% (inactive)
COc1ccc(C/C(C)=C(/c2ccc(OCCN3CCCCCC3)cc2)c2ccc(OC(=O)c3ccccc3)cc2)cc1 | 99.1% (inactive)

Test system: LOX IMVI melanoma
Assay: as above
Details: 10 µM unless noted

SMILES | growth
COc1ccc(C(=O)c2ccc(OC)c(OC)c2OC)cc1 | 34.3% (inactive) and 39.8% (inactive)
O=C1/C(=C/c2ccccc2)CN(C(=O)C(Cl)Cl)C/C1=C\c1ccccc1 | -88.4% (active)
C=C(C)[C@@H]1CC[C@]2(C(=O)O)CC[C@]3(C)[C@H](CC[C@@H]4[C@@]5(C)CCC(N)C(C)(C)[C@@H]5CC[C@]43C)[C@@H]12 (stereo partly drawn) | -51.1% (active)
N#C/C(=C\c1ccc(Br)cc1)n1nnc2c(F)cccc21 | -69.1% (active)
COC1=CC(=O)C(OC)=C(O)C1=O | 99.6% (inactive)
CC(C)(C)c1cc(NC(=O)Nc2ccc(-c3cn4c(n3)sc3cc(OCCN5CCOCC5)ccc34)cc2)no1 | 0.319% (active) and 23.4% (inactive)
COc1cccc(C2C(C#N)=C(N)Oc3cc(OCCCCCC[P+](c4ccccc4)(c4ccccc4)c4ccccc4)ccc32)c1 (stereo not drawn) | -93.8% (active)
COc1ccc(-c2ccccc2)cc1-c1c(Nc2cc(Cl)cc(Cl)c2O)c(=O)c1=O | 7.28% (active)
Cc1ccc(S(=O)(=O)Nc2cc(Sc3ccccc3)c(O)c3ccccc23)cc1 | 2.72% (active)
